{"source": "paper PMC4336329", "about": "(PLoS ONE, 2015)", "note": "The campaign covered roughly 310,000 compounds. About 2,200 (0.71%) showed an effect of 50% or more. The effect is printed as a negative number. Only a selection was taken, and strong results are over-represented in it overall."}
{"molecular_target": "human ether-à-go-go-related gene (hERG) potassium channel (human, UniProt Q12809)", "sequence (Q12809 whole entry, looked up)": "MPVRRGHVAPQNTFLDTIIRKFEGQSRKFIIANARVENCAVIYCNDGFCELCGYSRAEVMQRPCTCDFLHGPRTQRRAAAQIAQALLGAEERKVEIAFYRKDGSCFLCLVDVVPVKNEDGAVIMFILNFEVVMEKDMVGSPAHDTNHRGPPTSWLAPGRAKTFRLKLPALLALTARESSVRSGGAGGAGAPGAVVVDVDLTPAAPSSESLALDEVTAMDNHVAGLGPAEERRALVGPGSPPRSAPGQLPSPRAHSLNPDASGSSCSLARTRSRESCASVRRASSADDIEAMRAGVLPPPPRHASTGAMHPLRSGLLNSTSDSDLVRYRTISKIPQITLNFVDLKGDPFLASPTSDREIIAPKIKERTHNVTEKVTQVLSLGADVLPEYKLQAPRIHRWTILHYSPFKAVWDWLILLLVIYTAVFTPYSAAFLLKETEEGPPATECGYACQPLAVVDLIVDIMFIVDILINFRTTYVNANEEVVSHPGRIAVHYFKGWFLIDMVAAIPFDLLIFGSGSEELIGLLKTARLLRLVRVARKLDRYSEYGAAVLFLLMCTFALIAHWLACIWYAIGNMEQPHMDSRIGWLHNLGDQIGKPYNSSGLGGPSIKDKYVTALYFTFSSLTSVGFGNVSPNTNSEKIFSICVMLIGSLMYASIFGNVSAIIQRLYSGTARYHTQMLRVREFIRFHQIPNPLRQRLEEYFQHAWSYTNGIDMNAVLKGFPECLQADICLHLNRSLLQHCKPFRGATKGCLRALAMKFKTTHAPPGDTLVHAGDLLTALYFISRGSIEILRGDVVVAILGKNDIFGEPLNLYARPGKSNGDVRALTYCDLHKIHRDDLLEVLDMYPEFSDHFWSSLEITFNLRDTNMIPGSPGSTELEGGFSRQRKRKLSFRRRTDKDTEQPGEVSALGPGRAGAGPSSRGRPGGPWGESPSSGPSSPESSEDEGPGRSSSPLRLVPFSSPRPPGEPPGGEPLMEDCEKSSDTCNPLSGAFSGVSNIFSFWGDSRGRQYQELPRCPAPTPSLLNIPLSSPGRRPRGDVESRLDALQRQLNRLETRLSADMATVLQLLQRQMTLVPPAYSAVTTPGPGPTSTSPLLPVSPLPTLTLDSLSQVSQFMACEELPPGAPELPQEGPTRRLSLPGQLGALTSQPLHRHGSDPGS", "assay": "primary screen, population patch clamp on CHO cells stably expressing hERG; higher = less effect of the substance", "units": {"hERG current change (%, negative = inhibition) at 1uM": "%"}}
{"compound": "Cc1cc(C)c2nc(N3CCC(C(=O)NCc4ccccn4)CC3)sc2c1", "hERG current change (%, negative = inhibition) at 1uM": 9.75}
{"compound": "CCOC(=O)c1cccc(Nc2ncnc3ccc(C)cc23)c1", "hERG current change (%, negative = inhibition) at 1uM": -3.73}
{"compound": "COc1ccc(OCC(=O)Nc2ccc3c(c2)nc(CCN2CCCCC2)n3C)cc1", "hERG current change (%, negative = inhibition) at 1uM": -31.3}
{"compound": "Cc1ccc(N2C(=O)C(CN3CCCCC3)C2c2ccccc2)cc1", "note": "(stereo not drawn)", "hERG current change (%, negative = inhibition) at 1uM": -4.6}
{"compound": "CC1CN(S(=O)(=O)c2cccc(C(=O)Nc3ccc4c(c3)CCC4)c2)CC(C)O1", "note": "(stereo not drawn)", "hERG current change (%, negative = inhibition) at 1uM": 1.39}
{"compound": "CCOC(=O)N1CCN(C(=O)c2cc(-c3ccc(F)cc3)[nH]c2C)CC1", "hERG current change (%, negative = inhibition) at 1uM": -54.1}
{"compound": "Cc1ccc(-c2oc3ncnc(N)c3c2-c2ccc(C)cc2)cc1", "hERG current change (%, negative = inhibition) at 1uM": -3.25}
{"compound": "CCCCCn1c(SCCN2CCOCC2)nc2c1c(=O)[nH]c(=O)n2C", "hERG current change (%, negative = inhibition) at 1uM": -40.7}
{"compound": "O=C(Nc1c(C(=O)N2CCN(c3ccccn3)CC2)oc2ccccc12)c1ccc([N+](=O)[O-])cc1", "hERG current change (%, negative = inhibition) at 1uM": -4.07}
{"compound": "CNC(=O)CSc1nc2cc(S(=O)(=O)Nc3ccccc3OC)ccc2o1", "hERG current change (%, negative = inhibition) at 1uM": 9.52}
{"compound": "O=C(Nc1ccc(NC(=O)c2cccs2)cc1)c1cccnc1", "hERG current change (%, negative = inhibition) at 1uM": 13.4}
{"compound": "COc1cccc(-c2nc(CS(=O)(=O)CC(=O)NCCCN3CCN(C)CC3)c(C)o2)c1", "hERG current change (%, negative = inhibition) at 1uM": 11.2}
{"compound": "N#Cc1cccc(NC(=O)COc2ccc(-n3ccnc3)cc2)c1", "hERG current change (%, negative = inhibition) at 1uM": -51}
{"compound": "Cc1nnsc1C(=O)N1CCCC(N2CCN(c3ccc(F)cc3)CC2)C1", "note": "(stereo not drawn)", "hERG current change (%, negative = inhibition) at 1uM": 12.3}
{"compound": "CCOCCCn1c(=N)c(S(=O)(=O)c2ccc(C)cc2)cc2c(=O)n3cc(C)ccc3nc21", "hERG current change (%, negative = inhibition) at 1uM": 16.1}
{"compound": "CCOC(=O)c1cc(-c2ccc(Cl)cc2)nc2c1c(C)nn2CCC#N", "hERG current change (%, negative = inhibition) at 1uM": 10.9}
{"compound": "N#Cc1cccc(Nc2c3c(nc4ccccc24)CCCC3)c1", "hERG current change (%, negative = inhibition) at 1uM": -60.5}
{"compound": "CCCOc1ccc(N2CC(C(=O)Nc3ccccc3C(=O)NC)CC2=O)cc1", "note": "(stereo not drawn)", "hERG current change (%, negative = inhibition) at 1uM": -56.5}
{"compound": "O=C(CSc1nc2ccccc2c(=O)n1CCCN1CCOCC1)N1CCN(c2ccccc2)CC1", "hERG current change (%, negative = inhibition) at 1uM": -6.61}
{"compound": "COc1ccc(NC(=O)CSc2nc3ccccc3c(=O)n2CCCN2CCC(C)CC2)c(OC)c1", "hERG current change (%, negative = inhibition) at 1uM": -72.1}
{"compound": "COc1cc2c(C(=O)N3CCCc4ccccc43)cn(C)c(=O)c2cc1OC", "hERG current change (%, negative = inhibition) at 1uM": 7.48}
{"compound": "O=C(c1nc2ccccn2c1CN1CCCC(OCc2ccccc2)C1)N1CCCC1", "note": "(stereo not drawn)", "hERG current change (%, negative = inhibition) at 1uM": -25.7}
{"compound": "Cc1ccc(-c2csc(N3CCC(NS(=O)(=O)c4ccc5c(c4)OCCO5)CC3)n2)cc1", "hERG current change (%, negative = inhibition) at 1uM": 9.83}
{"compound": "Cc1ccc(C)c(N/C(N)=N/c2nc(C)cc(C)n2)c1", "hERG current change (%, negative = inhibition) at 1uM": -8.3}
{"compound": "Clc1ccc2c(N3CCOCC3)ccnc2c1", "hERG current change (%, negative = inhibition) at 1uM": 0.204}
{"compound": "Cl.OC(COCc1ccccc1)CN1CCCC1", "note": "(stereo not drawn)", "hERG current change (%, negative = inhibition) at 1uM": 1.21}
{"compound": "COCCNC(=O)c1cc2c(=O)n3cccc(C)c3nc2n(Cc2ccncc2)c1=N", "hERG current change (%, negative = inhibition) at 1uM": -31.5}
{"compound": "CCN1/C(=C/C(C)=C/c2sc3ccccc3[n+]2CC)Sc2ccccc21.[I-]", "hERG current change (%, negative = inhibition) at 1uM": 10.6}
{"compound": "Cc1occc1-c1nnc(SCC(=O)NCc2cccs2)n1-c1ccc(F)cc1", "hERG current change (%, negative = inhibition) at 1uM": -14}
{"compound": "Cc1cc2nn(-c3ccc(Cl)cc3)nc2cc1N", "hERG current change (%, negative = inhibition) at 1uM": 14}
{"compound": "O=C(N/C(=C\\c1cccs1)C(=O)N1CCCCCC1)c1ccccc1", "hERG current change (%, negative = inhibition) at 1uM": 1.61}
{"compound": "CCOc1ccc(CSC2=NCCN2)cc1[N+](=O)[O-].Cl", "hERG current change (%, negative = inhibition) at 1uM": -71}
{"compound": "CCOC(=O)CON1C(=O)C(C)(C)N(OCC(=O)OCC)C(=O)C1(C)C", "hERG current change (%, negative = inhibition) at 1uM": 15.7}
{"compound": "O=C(c1csc2c1CCCC2)N1CCN(c2ccc(F)cc2)CC1", "hERG current change (%, negative = inhibition) at 1uM": 2.84}
{"compound": "Cc1cc(C(C)(C)C)ccc1OCCN(C)C", "hERG current change (%, negative = inhibition) at 1uM": -15.1}
{"compound": "COc1cc(/C=C2/C(=O)NN(c3ccc(F)cc3)C2=O)cc([N+](=O)[O-])c1O", "hERG current change (%, negative = inhibition) at 1uM": 8.07}
{"compound": "CSc1ccccc1OCc1cc(C(=O)NCC(C)(C)N2CCOCC2)no1", "hERG current change (%, negative = inhibition) at 1uM": -72.2}
{"compound": "Cc1cc(=O)oc2c3c(cc(OCC(=O)NCc4ccco4)c12)OC(C)(C)CC3", "hERG current change (%, negative = inhibition) at 1uM": -1.54}
{"compound": "Cc1cc(Br)ccc1OCCCCN1CCCCC1.O=C(O)C(=O)O", "hERG current change (%, negative = inhibition) at 1uM": -66.6}
{"compound": "CCOc1ccc(C(=O)N2CCCCCC2)cc1", "hERG current change (%, negative = inhibition) at 1uM": 9.17}
{"compound": "CCOC(=O)C1(CCOc2ccccc2)CCN(Cc2ccc3nonc3c2)CC1", "hERG current change (%, negative = inhibition) at 1uM": 0.31}
{"compound": "COc1cc(C2NC(=O)NC(C)=C2C(=O)NCc2ccccc2)c(Cl)cc1O", "note": "(stereo not drawn)", "hERG current change (%, negative = inhibition) at 1uM": 13.7}
{"compound": "COc1ccc(-c2coc3c(CN4CCCCC4)c(O)c(CN4CCCCC4)c(O)c3c2=O)cc1", "hERG current change (%, negative = inhibition) at 1uM": -88}
{"compound": "O=C(Nc1cnccn1)C1c2ccccc2Oc2ccccc21", "hERG current change (%, negative = inhibition) at 1uM": 0.161}
{"compound": "O=C(CN1CCN(c2ccc([N+](=O)[O-])cc2)CC1)Nc1nccs1", "hERG current change (%, negative = inhibition) at 1uM": -29.3}
{"compound": "N#Cc1ccc(OCC(O)CN2CCN(C(c3ccccc3)c3ccccc3)CC2)cc1", "note": "(stereo not drawn)", "hERG current change (%, negative = inhibition) at 1uM": -69.5}
{"compound": "O=S(=O)(c1ccc(Cl)cc1)N1CCC2(CC1)OCCO2", "hERG current change (%, negative = inhibition) at 1uM": 2.73}
{"compound": "CC(C)CSc1nc2ccccc2[nH]1", "hERG current change (%, negative = inhibition) at 1uM": 13}
{"compound": "O=C(NCc1cccnc1)c1ccc(-c2cccc(Cl)c2Cl)o1", "hERG current change (%, negative = inhibition) at 1uM": 5.38}
{"compound": "COc1cc(Cl)cc(/C=C/c2ccc3ccccc3n2)c1OC(C)=O", "hERG current change (%, negative = inhibition) at 1uM": 16.6}
{"compound": "Fc1ccc(N2CCN(Cc3cn[nH]c3-c3ccccc3)CC2)cc1", "hERG current change (%, negative = inhibition) at 1uM": -27}
{"compound": "O=C(NCC(=O)N1CC=C(c2ccccc2)CC1)c1ccco1", "hERG current change (%, negative = inhibition) at 1uM": -50.9}
{"compound": "Cc1cc(C)nc(SCc2ccc(C(=O)N/N=C/c3cccc(O)c3O)cc2)n1", "hERG current change (%, negative = inhibition) at 1uM": 10.8}
{"compound": "CCOc1ccc(C(=O)COC(C)=O)cc1", "hERG current change (%, negative = inhibition) at 1uM": 9.74}
{"compound": "Cc1ccc(S(=O)(=O)N2CCCCC2)cc1NC(=O)CN1CC=C(c2ccccc2)CC1", "hERG current change (%, negative = inhibition) at 1uM": -0.529}
{"compound": "COC(=O)CCCNS(=O)(=O)c1ccc2ccccc2c1", "hERG current change (%, negative = inhibition) at 1uM": 10.7}
{"compound": "CCN(CC)/C(=N\\S(=O)(=O)c1ccccc1C)c1ccccc1", "hERG current change (%, negative = inhibition) at 1uM": -5.09}
